High-throughput results (PubChem BioAssay)
Most compounds without a hit are left out; they make up all but 3% or so of the library.
BioA inh: M. tuberculosis BioA enzyme inhibitors, primary screen, biochemical, plate reader, single point, HTS; inhibition, % at 9.99 µM; purified M. tuberculosis BioA enzyme; 7,8-diaminopelargonic acid synthase BioA (Mycobacterium tuberculosis); 0.096% of 360,000 active; in the data active = inhibition above about 40%
Rv3671c protease: Rv3671c serine protease inhibitors, primary screen, biochemical, fluorescence polarization, M. tuberculosis H37Rv. P9WHR9. inhibition, % at 5.96 µM. 0.048% of 320,000 active; in the data active = inhibition above about 38%;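 also: extracellular domain of Rv3671c used as enzyme; 0% = enzyme with DMSO and 100% = no enzyme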
GDH-TPI counter-1: GDH-TPI coupling enzyme inhibitors, primary screen, artefact control for M. tuberculosis FBA inhibitor project, biochemical, absorbance, full deck; GDH-TPI coupled enzyme counterscreen, NADH absorbance; inhibition, % at 4.8 µM; AID 588335, 2011; 1.2% of 360,000 active; in the data active = inhibition above about 30%;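 also: 0% = DMSO wells and 100% = wells lacking the enzyme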
FadD28 FP inh: inhibitors of FadD28 bisubstrate probe binding, primary screen, biochemical, fluorescence polarization, single point; Mycobacterium tuberculosis FadD28 fatty-acid-AMP ligase; inhibition, % at 12.5 µM; 0.22% of 360,000 active; AID 588549, 2011; in the data active = inhibition above about 8.5%, passing the limit was not always enough
FBA Mtb inh: Mtb FBA enzyme inhibitors, primary screen, biochemical, fluorescence, strain H37Rv. Fructose-bisphosphate aldolase (Mycobacterium tuberculosis (strain ATCC 25618 / H37Rv)), …. inhibition, % at 1 µM. purified M. tuberculosis FBA, fluorescence read-out. 2.3% of 360,000 active;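 also: 0% = vehicle and 100% = reference inhibitor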
Target sequence (P9WQA3 whole entry, looked up): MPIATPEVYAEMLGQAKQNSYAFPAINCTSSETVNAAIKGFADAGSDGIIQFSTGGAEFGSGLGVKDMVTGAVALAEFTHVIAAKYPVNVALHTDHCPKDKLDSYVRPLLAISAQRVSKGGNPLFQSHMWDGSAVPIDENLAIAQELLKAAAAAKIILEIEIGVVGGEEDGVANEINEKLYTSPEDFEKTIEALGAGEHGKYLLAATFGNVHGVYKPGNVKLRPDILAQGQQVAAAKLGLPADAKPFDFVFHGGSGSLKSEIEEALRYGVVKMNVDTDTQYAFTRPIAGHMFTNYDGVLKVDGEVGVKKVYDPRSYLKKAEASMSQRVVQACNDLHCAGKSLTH
Mtb FBA inh conf: M. tuberculosis aldolase blockers, biochemical, fluorescence, strain H37Rv, confirmation | shares compounds with FBA Mtb inh | purified M. tuberculosis FBA, fluorescence read-out | inhibition, % at 1 µM | 78% of 5,600 active;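 also: 0% = vehicle wells and 100% = reference inhibitor wells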
GDH-TPI counter-2: GDH-TPI coupling enzyme inhibitors, artefact control for M. tuberculosis FBA inhibitor project, biochemical, fluorescence, high throughput. inhibition, % at 1 µM. AID 652141, 2013. shares compounds with FBA Mtb inh. 81% of 5,600 active. GDH-TPI coupled enzyme counterscreen; in the data active = inhibition above about 10%
An asterisk follows results filed as active. Rule as the data show it, unless noted: active = inhibition above about 27%; inactive = the rest.

Results for O=C(CCN1CCCCC1)NCC[C@H]1CC[C@@H](NS(=O)(=O)c2cccc(Cl)c2)[C@H](CO)O1 ?
BioA inh: -0.7

What do the screens show for `CCOC(=O)c1nn(-c2ccc(Cl)cc2)c2nc(-c3ccc(C)cc3)c(C#N)c(=O)n12`?
BioA inh: -2.7; Rv3671c protease: -9.4; GDH-TPI counter-1: 5.6; FadD28 FP inh: -1.3; FBA Mtb inh: 6.0

Results for COc1ccc2ccc(=O)oc2c1CC=C(C)C ?
BioA inh: 2.9; Rv3671c protease: -1.6; GDH-TPI counter-1: 8.8; FadD28 FP inh: -2.7; FBA Mtb inh: 1.9

How did O=C(C[C@H]1C=C[C@H](NC(=O)C2CCOCC2)[C@H](CO)O1)Nc1ccc(-c2ccccc2)cc1 do in these assays?
BioA inh: -3.5

What do the screens show for `COc1ccc2oc(=O)c(C(=O)NCc3ccc(F)cc3)cc2c1`?
BioA inh: -1.4; Rv3671c protease: -2.0; GDH-TPI counter-1: 7.1; FadD28 FP inh: -3.0; FBA Mtb inh: 54.0*; Mtb FBA inh conf: 89.6*; GDH-TPI counter-2: 70.0*

Results for O=c1oc(-c2ccccc2)cc2ccccc12 ?
BioA inh: 0.2; GDH-TPI counter-1: 11.1; FadD28 FP inh: -1.1; FBA Mtb inh: 43.9*; Mtb FBA inh conf: 71.2*; GDH-TPI counter-2: 47.4*

Results for CCC(=O)NC(=S)Nc1ccc(-c2nc3ccc(C)cc3s2)cc1 ?
BioA inh: -1.3; Rv3671c protease: -11.5; GDH-TPI counter-1: -7.4; FadD28 FP inh: -4.3; FBA Mtb inh: -1.4

What do the screens show for `COc1ccc(-n2c(N)c(C(=O)NCc3ccco3)c3nc4ccccc4nc32)cc1`?
Rv3671c protease: -5.5; GDH-TPI counter-1: 31.7*; FadD28 FP inh: 0.4; FBA Mtb inh: 97.8*; Mtb FBA inh conf: 44.5*; GDH-TPI counter-2: 40.8*

What do the screens show for `COc1ccc2nc3oc(C(=O)N4CCC5(CC4)OCCO5)cc3cc2c1`?
Rv3671c protease: 3.7; GDH-TPI counter-1: 13.1; FadD28 FP inh: 0.2; FBA Mtb inh: 50.0*; Mtb FBA inh conf: 187.0*; GDH-TPI counter-2: 156.3*

Results for O=C(COC(=O)c1ccccc1NCCO)NCCC1=CCCCC1 ?
BioA inh: -0.6; Rv3671c protease: 5.7; GDH-TPI counter-1: 2.8; FadD28 FP inh: -2.8; FBA Mtb inh: 62.6*; Mtb FBA inh conf: 174.9*; GDH-TPI counter-2: 130.4*

How did COc1ccc(CNC(=O)C[C@@H]2C[C@@H]3c4cc(NS(C)(=O)=O)ccc4O[C@@H]3[C@@H](CO)O2)cc1 do in these assays?
BioA inh: -2.5

How did Cc1cc(=O)oc2cc(OCC(=O)c3ccccc3)ccc12 do in these assays?
BioA inh: -0.7; Rv3671c protease: 7.4; GDH-TPI counter-1: 8.6; FadD28 FP inh: -1.6; FBA Mtb inh: 5.4

What do the screens show for `C[C@H](CO)N1C[C@H](C)[C@H](CN(C)C)OCCCC[C@H](C)Oc2ccc(N(C)C)cc2C1=O`?
BioA inh: -1.0

Results for Cc1ccc(-c2ccc([C@@H]3[C@@H](CO)N4CCCCN(S(=O)(=O)c5cccc(C)c5)C[C@H]34)cc2)cc1 ?
BioA inh: -6.2

Results for CCOc1ccc(CN2CCNC(=O)C2CC(=O)NCCc2nc(C)c3c(n2)CCC3)cc1 (stereo unspecified) ?
BioA inh: 0.0; GDH-TPI counter-1: 5.0; FadD28 FP inh: 0.1; FBA Mtb inh: 27.7*; Mtb FBA inh conf: active; GDH-TPI counter-2: 154.0*

Results for Cc1ccc(CN2CCSc3ccc(C(=O)NC4CCCC4)cc32)cc1 ?
BioA inh: 0.5; Rv3671c protease: -2.8; GDH-TPI counter-1: -2.7; FadD28 FP inh: -4.3; FBA Mtb inh: 7.0
